# The panel holds about 79,000 compounds, 15% with a hit somewhere; the sample as a whole holds those more often. Unmarked numbers belong to inactive results. The source made the active and inactive calls. Cut-off read from the data, not from the text of the source: active = growth inhibition above about 70%; inactive = the rest.
# Columns and labels:
# [1] = NCI Yeast Anticancer Drug Screen. Data for the rad50 strain (AID 155);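 note: 0% = growth of vehicle-only cultures of the same strain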; conditions: S. cerevisiae rad50 strain growth inhibition; at 50.0 µM; hits give high values
# Procedure, shortened: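 Readout: growth inhibition relative to vehicle-treated cultures. Compound exposure was carried out in a genetically defined yeast strain deficient in DNA damage repair.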
# [2] = NCI Yeast Anticancer Drug Screen. Data for the mec2-1 strain (AID 157); conditions: S. cerevisiae mec2-1 strain, at 50.0 µM, hits give high values
# Procedure, shortened: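 Using mec2-1 yeast: add compound, measure growth, express inhibition versus vehicle-treated cultures.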
# [3] = NCI Yeast Anticancer Drug Screen. Data for the sgs1 mgt1 strain (AID 161);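 note: 0% = growth of cultures given vehicle only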; conditions: S. cerevisiae sgs1 mgt1 strain, at 50.0 µM, hits give high values
# Procedure, shortened: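 Compounds are added to genetically altered yeast, and growth is compared with cultures given vehicle alone to give percent inhibition.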
# [4] = NCI Yeast Anticancer Drug Screen. Data for the cln2 rad14 strain (AID 165);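 note: 0% = growth equal to vehicle treated cultures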; conditions: S. cerevisiae cln2 rad14 strain, at 50.0 µM, hits give high values
# Procedure, shortened: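 Yeast strain cln2 rad14, bearing defects in cell cycle control and DNA repair, serves as the test system; values reflect growth inhibition compared with vehicle.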
# [5] = NCI Yeast Anticancer Drug Screen. Data for the bub3 strain (AID 167); conditions: S. cerevisiae bub3 mutant strain, at 50.0 µM, hits give high values
# Procedure, shortened: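 Readout: yeast growth inhibition, expressed relative to vehicle-only wells. The test organism is a mutant strain from a panel with lesions in DNA repair or checkpoint genes.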
# [6] = NCI Yeast Anticancer Drug Screen. Data for the mlh1 rad18 strain (AID 175); conditions: S. cerevisiae mlh1 rad18 strain growth inhibition; at 50.0 µM; hits give high values
# Procedure, shortened: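 Steps: expose repair-defective yeast to compound; measure growth; express inhibition against vehicle-treated controls.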
Compound,growth inhibition [1],growth inhibition [2],growth inhibition [3],growth inhibition [4],growth inhibition [5],growth inhibition [6]
Cc1ccc(N=C=O)cc1N1C(=O)N(c2cc(N=C=O)ccc2C)C1=O,-41.5%,-55%,-48%,-139%,-10.5%,-60.4%
CC1(C)NC(=S)NC1=S,5.4%,-6.9%,-13.9%,-26.9%,-4.45%,-4.35%
O=c1/c(=C/c2ccccc2F)sc2nc3ccccc3n12,-2.85%,-11.3%,12.2%,29%,21.1%,12.3%
CCOC(=O)C(=CNc1ccc(NC2=NCC(C)S2)cc1)C(=O)OCC (stereo not given),-0.05%,0.35%,-20.4%,-7.9%,-35.8%,-47%
CCCCC(C)NC(=O)c1ccccc1 (stereo not given),4.3%,11.3%,-23.8%,-52.5%,-3.8%,2%
NS(=O)(=O)c1cc(Br)ccc1Br,8.2%,12.9%,-0.35%,39.6%,17.6%,-7.65%
CC(/C=N/N(C)C1=NCCCN1)=N/N(C)C1=NCCCN1,14.3%,1.6%,-7.35%,-35.6%,-2.55%,11.2%
O=c1oc2ccccc2[n+]([O-])c1-c1ccccc1,-9.9%,-10.8%,-9.35%,16.9%,-18.8%,-17.9%
C=C(C)C(=O)Nc1ccc2nn(-c3ccccc3O)nc2c1,-24.9%,-25.4%,1.75%,8.15%,-14.2%,5.3%
CN(C)S(=O)(=O)c1ccc(Cl)cc1,-1.65%,-4.4%,2.7%,0.3%,-0.2%,-9.3%
O=C(O)CCC(=O)c1ccc2c3c(cccc13)CC2,22.6%,0.9%,15.2%,46%,21.5%,36%
O=c1c(SCc2ccc(Cl)cc2)c(N2CCCCC2)cnn1-c1ccccc1,20.5%,19.4%,10.8%,34%,9.3%,15.1%
C/C=C/C(=O)N(CC)c1ccccc1,37.2%,-2.25%,10.8%,-8.35%,2.9%,33.8%
COc1cc(C(=O)N2C3C4CCC(C)(OC4(C)C)C32)cc(OC)c1OC (stereo not given),18.4%,-15.4%,2.8%,10.2%,6%,-8.9%
O=C(/C=C\c1ccco1)NC(=O)NC(=O)N1CCCCC1,-0.7%,-22.3%,-2.05%,-16.4%,-9.15%,4.7%
O=C(O)c1ccc(Cl)c2ncccc12,5.3%,1.25%,-1.3%,-28.2%,-9.75%,13.2%
CC1(C)N=C(N)NC(Nc2ccccc2)=N1,-0.2%,-6.5%,-27.6%,-26.9%,-10.8%,-0.05%
Cc1ccc(Cc2n[nH]c(=O)n2/N=C\CC/C=N\n2c(Cc3ccc(C)cc3)n[nH]c2=O)cc1,-13.9%,-23.6%,-18.1%,-0.9%,-28.9%,-4.05%
CCC[CH2][Ge]([CH2]CCC)([CH2]CCC)[n]1ccc2ccccc21,24%,31.2%,47%,20.3%,45.9%,44.7%
CCCCNS(=O)(=O)c1ccc(-c2ccc3c(c2)-c2ccc(S(=O)(=O)NCCCC)cc2S3(=O)=O)cc1,28.3%,7.05%,1.5%,-33.2%,20.1%,9.7%

Compound,growth inhibition [1],growth inhibition [2],growth inhibition [3],growth inhibition [4],growth inhibition [5],growth inhibition [6]
CCC(=O)NC1CCCCC1,8.6%,3.5%,19.2%,-15.3%,-13.9%,1.4%
CC(C)N1CCC(OC(=O)Nc2ccccc2)C1 (stereo not given),3.85%,5.6%,-7.75%,-27.1%,-14.5%,8.35%
CC(O)COC1CCCCC1 (stereo not given),-2.75%,-10.9%,3.85%,-7.25%,-3.95%,-0.95%
CSC(=S)Nc1nc2ccc(C)cc2s1,21.4%,0.4%,-2.95%,-15%,11.3%,-14.8%
CCOC(=O)C1(C#N)C(C#N)(C#N)C1(C)CC (stereo not given),10.8%,-1.2%,24.8%,-1.1%,0.75%,-0.75%
CN(C)c1ccc(/C=c2/sc3nc(=O)c(-c4ccccc4NC(=O)C(F)(F)F)nn3c2=O)cc1,3.95%,2.65%,-5.95%,-12.1%,-20.4%,-5.15%
CC(O)C1OC(O)C2OC(C)(C)OC12 (stereo not given),20.1%,17.4%,16.4%,-4.35%,14.6%,7.9%
O=[N+]([O-])c1ccc(N=Cc2ccccc2O)c(O)c1,21.9%,-4.05%,2.75%,-8.55%,20.8%,-2.05%
Cc1ccc(NC(=O)C(=O)C2NC(=S)NC2=O)c([N+](=O)[O-])c1 (stereo not given),8.35%,3.25%,17.8%,20.1%,5.6%,8.55%
CCN(CC)S(=O)(=O)c1ccc(S(C)(=O)=O)cc1,-19.8%,-10.9%,-8.05%,-60.1%,8.35%,-14.2%
Cc1ccc(-c2nc3ccccc3c(=O)o2)cc1,11.4%,-9.05%,-6.05%,-8.6%,4.75%,14.3%
O=C1CC(c2ccccc2)=NCCN1,-9.2%,16.2%,11.9%,-3.55%,-19.4%,-7.25%
COc1ccc(Cl)cc1NC(=O)Nc1ccc(S(N)(=O)=O)cc1,9.7%,8%,4.85%,18.1%,19.1%,9.65%
O=C(COc1cccc(Cl)c1)Nc1cccc(S(=O)(=O)O)c1 (tested in a mixture with another compound),5.15%,-7.65%,-12.8%,-16.6%,2%,11.2%
C=C(C)c1nc(C#N)c(N)o1,33%,5.6%,-13.4%,4.5%,-37.8%,-33.4%
O=C1OC(=O)c2c(Cl)c(Cl)c(Cl)c(Cl)c21,8.55%,-0.15%,23.9%,-34.9%,-6.25%,2.5%
CC(=N\N)/C(C)=N/N=C(C)/C(C)=N/N=C(C)/C(C)=N/N=C(C)/C(C)=N/N,11.7%,-7.8%,4.9%,13.7%,-8.35%,-14.4%
CCOC(=O)c1cc(=O)[nH]c(N)n1,-6.4%,-10.8%,-1.55%,-38.2%,10.4%,-4.15%
CN(C)CCC(OC(=O)c1ccccc1Cl)c1ccccc1 (stereo not given),-6.9%,10.1%,13.7%,17.2%,8.75%,13.1%
COC(C(=O)C(O)C(C)O)C1CC2C=C3C=C(OC4CC(OC5CC(O)C(OC)C(C)O5)C(OC(C)=O)C(C)O4)C(C)C(=O)C3=C(O)C2=C(O)C1OC1CC(OC2CC(OC3CC(C)(O)C(OC(=O)C(C)C)C(C)O3)C(O)C(C)O2)C(O)C(C)O1 (stereo not given),51%,50.7%,38.5%,81.9% (active),26.4%,45.8%
